Screening results from PubChem BioAssay.
Shown is part of a subset that was picked to be rich in hits.
Pf Dd2 inh = Plasmodium falciparum Dd2 growth inhibition; Potency, µM (titrated, usually from 28.9 µM), hits mostly inhibitors; AID 1347417; 120,000 tested, 4.3% active; P. falciparum Dd2 growth, SYBR Green, 72 h; active means well fitted inhibition curve with a large enough effect; further: nearly all actives have a fitted effect of over 65% in size
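Readout: SYBR Green fluorescence, 485 nm excitation, 535 nm emission, after ~16 h lysis at 37C. Before that, Dd2-infected red cells (2.5% hematocrit) grew 72 h with compound, 29 uM top final concentration.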
Large screens that a line does not name were inactive.

O=c1[nH]c(C2CCCN(Cc3ccsc3)C2)nn1-c1ccccc1 (centres undefined)	none
O=C(O)C1CN(C(=O)N2CCOCC2)CCN(C2CCOCC2)C1 (centres undefined)	none
CCc1ccc(CN2CC3ON=C(C(=O)O)C3C2)cc1 (centres undefined)	none
CCOC(=O)N1CCc2c(sc3c2c(=O)n(-c2ccc(Cl)cc2)c(=O)n3CC(=O)c2ccc(F)cc2)C1	none
COc1cc(OC)cc(-c2cc3nc(C)c(CCC(=O)NCc4ccccc4)c(C)n3n2)c1	none
CNC(=O)[C@@H]1C[C@@H](N)CN1S(=O)(=O)c1ccc2c(c1)OCCCO2	none
COc1ccccc1-c1cc2nc(C)c(CCC(=O)NCCc3ccc(SC)cc3)c(C)n2n1	Pf Dd2 inh 13µM
CN(Cc1ccncc1)C1CCOc2ccccc21 (centres undefined)	none
COc1ccc2nc(C[C@@H]3C[C@@H](C(C)C)[C@H](CNC(=O)NC4CCCCC4)C=C3C)[nH]c2c1	none
Cc1cc(C(=O)NCC2Cn3cccc3C(=O)N2C)n(C)n1 (centres undefined)	none
CCN1CCN(CC(O)COc2cccc(CNCCc3cccc(C)n3)c2)CC1 (centres undefined)	none
COc1cccc(Nc2cnc3ccc(N4CCOCC4)nn23)c1	none
CN1C(=O)CC(C(=O)O)C12CCN(Cc1cccc(-c3ccccc3)c1)CC2 (centres undefined)	none
COc1cc(CN2CCc3nc(N4CCN(c5ncccn5)CC4)ncc3C2)cc(OC)c1OC	Pf Dd2 inh 7.9µM
Cc1ccc(N2Cc3c(ncnc3N3CCN(C)CC3)N(C)CC2=O)cc1	none
c1ccc(-c2nnc3n2CCN(Cc2cscn2)C3)cc1	none
COc1ccc(OC)c(NC(=O)c2nnn3c2COC(c2ccc(Cl)cc2)C3)c1 (centres undefined)	none
CCS(=O)(=O)N1CCCCCCNC(=O)[C@@H]2C[C@@H](C(=O)N3CCN(c4ccccn4)CC3)C[C@@H]21	none
CN1CC2(CCCN(Cc3cc(F)ccc3-n3cccn3)C2)OC1=O (centres undefined)	none
Cc1ncsc1C(=O)N1CCC2(CC1)OC(=O)N(Cc1cccnc1)C2(C)c1ccccc1 (centres undefined)	none
CN(CC1(CO)CCC1)C(=O)c1cc(COc2ccccc2F)[nH]n1	none
CCNC(=O)N(C1CC1)C1CCOC2(CCN(C(=O)Nc3ccccc3F)CC2)C1 (centres undefined)	none
CN1CCC(N2C[C@@H](CO)[C@H](c3nc(-c4ccncc4)no3)C2)CC1	none
CC1CCCN(c2ncnc3c2CN(c2ccccc2F)C(=O)CN3C)C1 (centres undefined)	none
O=C(CCS(=O)(=O)c1cc2c3c(c1)CCN3C(=O)CC2)NCc1ccc(Cl)cc1	none
Cc1ccc(C(=O)N2CCC3(CC2)C(C(=O)O)CC(=O)N3C)s1 (centres undefined)	none
Cc1ncccc1C(=O)N1CCn2c(nnc2[C@@H]2C[C@@H](O)CN2Cc2ccccc2)C1	none
CCc1c(C)nc(C)nc1N1CCN(C)C2(CCC(=O)N(CC)CC2)C1 (centres undefined)	none
O=C(c1[nH]nc2c1COc1ccccc1-2)N1CC(c2noc(COc3ccc(F)cc3)n2)C1	none
Cc1nn(-c2cccc(Br)c2)c(C)c1[C@@H]1C=C[C@@H](NC(=O)CC(C)(C)CC(=O)O)C1	Pf Dd2 inh 8.91µM
CN(C)C(=O)c1cc2c(s1)CCC(C(=O)N1CCN(c3ccccc3)CC1)C2 (centres undefined)	none
CCC(CC)CN1CC2(CCN(C(=O)CCc3cnn(C)c3)CC2)OC1=O	none
O=c1cc(-c2cccnc2)oc2c(-c3ccccc3F)nccc12	none
CCCNC(=O)C1COC2(CCN(C(=O)c3cccc(OC)c3)CC2)N1C(=O)c1cccc(F)c1 (centres undefined)	none
O=C(NCCc1ccc(Cl)cc1)c1ccc(Cn2c(=O)[nH]c3ccccc3c2=O)cc1	none
COc1cccc(S(=O)(=O)N2CCCC(Cc3nncn3CC3CC3)C2)c1 (centres undefined)	none
Cc1cc2nc3n(c(=O)c2n1CC(=O)Nc1ccc(Cl)cc1F)CCC3	none
COC(=O)c1sc2c(c1C)c(=O)n(-c1ccccc1)c(=O)n2CC(=O)Nc1cccc(C)c1	Pf Dd2 inh 11µM
CC1CCN(CC2CCCN(C(=O)c3cnccn3)CC2)CC1 (centres undefined)	none
COc1cc(OC)cc(OCC2CN(Cc3cccc(C(F)(F)F)c3)C(=O)c3c(ccnc3-c3ccc(OCC(=O)O)cc3)O2)c1 (centres undefined)	none
COc1ccc(-n2nc(C3CCCN(CCC(C)C)C3)[nH]c2=O)cc1 (centres undefined)	none
COC[C@H]1CCCN1C(=O)CC[C@H]1CNC(=O)[C@@H]2[C@@H](CCN2C2CCOCC2)N1C	none
CCOC(=O)C1(Cc2ccccc2C)CCCN(Cc2cnc(C)s2)C1 (centres undefined)	Pf Dd2 inh 11µM
CCOc1ccc2c(n1)CCN(C(=O)C1(c3ccccc3)CC1)C2	Pf Dd2 inh 10µM
COc1ccc(-c2cc(=O)oc3c4c(ccc23)OCN(Cc2ccccc2)C4)cc1	Pf Dd2 inh 0.89µM
COc1cncc([C@@H](NC(=O)Cc2cn3ccsc3n2)C2CC(O)C2)c1 (some centres undefined)	none
Cc1c(Cl)cccc1-n1ncc(C(=O)NCCN2CCN(C)CC2)c1C1CCN(C(=O)OC(C)(C)C)CC1	Pf Dd2 inh 11µM
Cc1cccc(-n2nc(C)c(CCC(=O)NC3CC3)c2Oc2ccccc2C)c1	none
CNc1ccc(-c2nc(-c3ccccn3)no2)cc1[N+](=O)[O-]	none
